High-throughput results: PubChem BioAssay, National Center for Advancing Translational Sciences (NCATS)
Shown is part of a subset that was picked to be rich in hits.
ERK EGF block: qHTS Assay for Inhibitors of the ERK Signaling Pathway using a Homogeneous Screening Assay; Stimulation with EGF. HEK293-V1b, EGF-stimulated phospho-ERK AlphaScreen. Potency, µM (top dose mostly 11.5 µM), without a hit: at the top dose activity change, negative = inhibition, most hits filed as inhibitors. 0.41% of 130,000 active. AID 1454, 2008;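 note: potency is the fitted concentration of half-maximal effect; plate controls were stimulated vehicle wells for no effect and unstimulated vehicle basal for full effect; nearly all actives have a fitted effect of over 55% in size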
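EGF-stimulated (25 nM, 5 min) phospho-ERK in HEK293 cells stably expressing V1b, cells pretreated 30 min with compound at 37C. Homogeneous AlphaScreen read on lysates.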
cRaf kinase inh: Assay for Inhibitors of the ERK Signaling Pathway using a Homogeneous Screening Assay: c-Raf Inhibition; c-Raf kinase inhibition, homogeneous biochemical assay; 70 tested, under 10 active; shares compounds with ERK EGF block; AID 1728, 2009; activity change, negative = inhibition, % at 76.9 µM
MEK1 kinase inh: Assay for Inhibitors of the ERK Signaling Pathway using a Homogeneous Screening Assay: MEK Inhibition; shares compounds with ERK EGF block; homogeneous MEK kinase activity assay, ERK pathway; Potency, µM (doses to about 76.9 µM), without a hit: at the top dose activity change, negative = inhibition, actives largely listed as inhibitors; 70 tested, under 10 active; AID 1732, 2009
Target sequence (Q02750 whole entry, looked up): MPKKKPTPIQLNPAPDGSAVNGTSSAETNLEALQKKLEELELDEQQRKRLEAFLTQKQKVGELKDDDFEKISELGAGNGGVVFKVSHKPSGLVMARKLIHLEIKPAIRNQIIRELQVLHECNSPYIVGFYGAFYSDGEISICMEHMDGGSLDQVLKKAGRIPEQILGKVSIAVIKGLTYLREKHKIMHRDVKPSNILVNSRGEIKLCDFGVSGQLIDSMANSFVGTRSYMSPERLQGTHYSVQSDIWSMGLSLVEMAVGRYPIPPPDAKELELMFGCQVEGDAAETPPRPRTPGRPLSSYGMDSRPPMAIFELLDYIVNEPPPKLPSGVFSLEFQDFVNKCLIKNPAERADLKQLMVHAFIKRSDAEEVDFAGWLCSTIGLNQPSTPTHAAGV
Active calls of the source: *; ? = inconclusive; nt = not tested or not shown; [ ] = remark or other dose. Calls come from the whole dose curve; as a rule, active = well fitted curve in the direction sought with a large enough effect; inconclusive = small, poorly fitted or top-dose-only effect, or another doubt; inactive = no such curve, though single readings can be large; an effect the other way counts as inactive or inconclusive.

SMILES	ERK EGF block	others
CC1CC[C@@]2(OC1)O[C@@H]1[C@@H](O)[C@H]3C4CC[C@H]5C[C@@H](O[C@@H]6O[C@H](CO)[C@H](O[C@@H]7O[C@H](CO)[C@@H](O)[C@H](O[C@@H]8OC[C@@H](O)[C@H](O)[C@H]8O)[C@H]7O[C@@H]7O[C@H](CO)[C@@H](O)[C@H](O[C@@H]8O[C@H](CO)[C@@H](O)[C@H](O)[C@H]8O)[C@H]7O)[C@H](O)[C@H]6O)[C@H](O)C[C@]5(C)C4CC[C@]3(C)[C@H]1[C@@H]2C (some centres undefined)	-3%
CCn1nc(-c2ccccc2)nc2c(=O)n(C)c(=O)nc1-2	0%	cRaf kinase inh=?;MEK1 kinase inh=0.63µM*
O=C1Nc2cc(Cl)c(Cl)cc2N2CCNC[C@H]12	8%
O=c1[nH]c(O)c(/C=C2/C=CC(c3cc(Cl)ccc3Cl)=N2)c(=O)[nH]1	28µM*
Cc1cccc(-n2c(-c3cccs3)nc3ccccc3c2=O)c1	12%
c1ccc(N2CC[C@@]3(CCCNC3)C2)cc1	8%
CN1CC[C@@H]2CN3CCc4cccc(c43)[C@H]2C1	6%
O=C(Nc1cccc(F)c1)N1CCCC2(CCN(C(=O)Oc3ccccc3)CC2)C1	9%
Clc1ccc(CS[C@@H](Cn2ccnc2)c2ccc(Cl)cc2Cl)cc1	2%[25.7 µM]
CCCCC/C=C\C=C\[C@H](CCCCCCCC(=O)O)OO	-10%
COP(N)(=O)SC (centres undefined)	13%
CC[C@@H](CO)NC(=O)[C@H]1C=C2c3cccc4[nH]cc(c34)C[C@H]2N(C)C1	-13%
CC1(C)C(=O)C=C[C@@]2(C)C1=C(O)C(=O)[C@@]1(C)C2CC[C@@]2(C)C(c3ccoc3)C[C@H]3O[C@@]321 (some centres undefined)	2%
C[C@H]1O[C@H](O[C@H]2[C@H](O)[C@@H](O)[C@@H](O)[C@H](O)[C@@H]2O)[C@@H](N)C[C@@H]1NC(=N)C(=O)O	23%
NC(=O)c1cn(C2OC(CO)C(O)C2O)c2ncnc(N)c12 (centres undefined)	-2%
Cc1nc2c(=O)n(C)c(=O)nc-2n(C)n1	22%	cRaf kinase inh=?;MEK1 kinase inh=?
CCn1nc(-c2cccs2)nc2c(=O)n(C)c(=O)nc1-2	nt	cRaf kinase inh=?;MEK1 kinase inh=0.89µM*
CCn1nc(/C=C/c2ccccc2)nc2c(=O)n(C)c(=O)nc1-2	-2%
CC(C)C(O)(C(=O)OC[C@@H]1CC[N+]2([O-])CCCC12)C(C)O (some centres undefined)	-17%
CCNC(=O)[C@@H]1O[C@@H](n2cnc3c(N)ncnc32)[C@H](O)[C@H]1O	-14%
C=C(C)C1Cc2c(ccc3c2OC2COc4cc(OC)c(OC)cc4C2C3=O)O1 (centres undefined)	8%
